Screening results as filed in PubChem.
In the library only some 3.1% were active in any assay of this set; here they are far more common.
FadD28 binding = blocks FadD28 binding to the bisubstrate probe; hit rate 0.22% among 360,000; inhibition, % at 12.5 µM; fluorescence polarization; in the data active = inhibition above about 8.5%, passing the limit was not always enough
Mtb FBA inh = inhibitors of M. tuberculosis fructose-bisphosphate aldolase; P9WQA3; purified M. tuberculosis FBA, fluorescence read-out; inhibition, % at 1 µM; hit rate 2.3% among 360,000; in the data active = inhibition above about 27%;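 also: 0% = vehicle and 100% = reference inhibitor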
Target sequence (P9WQA3 whole entry, looked up): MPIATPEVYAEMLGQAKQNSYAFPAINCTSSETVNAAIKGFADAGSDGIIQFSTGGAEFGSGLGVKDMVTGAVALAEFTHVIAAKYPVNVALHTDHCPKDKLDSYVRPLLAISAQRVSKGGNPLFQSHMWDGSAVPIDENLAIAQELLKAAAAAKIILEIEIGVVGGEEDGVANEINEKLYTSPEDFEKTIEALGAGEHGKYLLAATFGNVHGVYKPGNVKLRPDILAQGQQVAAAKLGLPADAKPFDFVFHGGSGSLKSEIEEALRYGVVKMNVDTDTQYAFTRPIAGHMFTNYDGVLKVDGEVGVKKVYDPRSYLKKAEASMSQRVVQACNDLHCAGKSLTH
SARS 3CLpro inh = SARS-CoV 3CLpro protease inhibition; recombinant SARS-CoV 3CLpro, quenched FRET peptide cleavage; AID 1706; P0C6X7; inhibition, % at 6 µM; hit rate 0.14% among 290,000; in the data active = inhibition above about 12%
Mtb BioA inh = BioA (M. tuberculosis) enzyme inhibition; purified M. tuberculosis BioA enzyme, plate reader; inhibition, % at 9.99 µM; hit rate 0.096% among 360,000; AID 602481; in the data active = inhibition above about 40%
GDH-TPI counter = inhibits GDH-TPI coupling enzymes, artifact for Mtb FBA screen; GDH-TPI coupled enzyme counterscreen, NADH absorbance; inhibition, % at 4.8 µM; hit rate 1.2% among 360,000; AID 588335; in the data active = inhibition above about 30%;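 also: 0% = DMSO wells and 100% = wells lacking the enzyme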
* = called active by the depositor; . = not tested or not shown; + = active, no number.

SMILES	FadD28 binding	Mtb FBA inh	SARS 3CLpro inh	Mtb BioA inh	GDH-TPI counter
CC(=O)c1ccc(N2CCN(C(=O)c3ccc4[nH]c(C)c(C)c4c3)CC2)cc1	-1	5	.	1	35*
COc1ccc(S(=O)(=O)N(C)C[C@H]2OCCCC[C@H](C)Oc3ccc(NC(=O)Nc4ccc(C(F)(F)F)cc4)cc3C(=O)N([C@@H](C)CO)C[C@H]2C)cc1	.	.	.	-2	.
C[C@H]1CCCCO[C@@H](CN(C)C(=O)NC2CCCCC2)[C@@H](C)CN([C@@H](C)CO)C(=O)c2cc(NS(=O)(=O)c3cn(C)cn3)ccc2O1	.	.	.	2	.
O=C(c1cccnc1)N1CCCCN2[C@H](CO)[C@H](c3ccc(C#Cc4ccccc4)cc3)[C@H]2C1	.	.	.	1	.
COC(=O)C1=CN(c2ccc(OC)cc2)C=C(C(=O)OC)C1c1cccc(F)c1	-3	26	0	0	-1
CCC(=O)Oc1ccc2c(C)c(Cl)c(=O)oc2c1	-6	+	-3	2	4
CC(C)=N/N=C1/NC(=O)C(c2ccccc2)S1 (stereo not given)	0	0	.	0	11
COc1ccccc1-c1coc2c(CN3CCCC(C)C3)c(O)ccc2c1=O (stereo not given)	-4	+	-5	0	9
O=C1/C(=C\c2ccco2)SC(=S)N1c1ccc(O)cc1	3	-2	2	.	7
C[C@@H]1CN([C@@H](C)CO)C(=O)c2cc(NC(=O)CCCN(C)C)ccc2O[C@@H](C)CCCCO[C@@H]1CN(C)C(=O)Cc1ccccc1	.	.	.	2	.
Cc1nc2ccccn2c(=O)c1NC(=O)COc1ccccc1	-1	5	.	0	31*
CCN(/N=C/C=C/c1ccccc1)c1cc(=O)n(C)c(=O)[nH]1	-1	-2	0	.	70*
COc1ccc(OC)c(/C=N/NC(=O)CNC(=O)c2cccc3ccccc23)c1	-4	145*	3	0	6
C(=Nc1cccc2c(N=Cc3ccco3)cccc12)c1ccco1	-2	62*	1	.	4
COc1ccc(/C=N/NC(=O)c2ccco2)cc1OCc1ccccc1	-3	-2	6	.	40*
CCN(CC)S(=O)(=O)c1ccc(Cl)nc1	-1	63*	1	.	8
C[C@@H](C(=O)N(C)C[C@H]1OCc2ccccc2-c2ccccc2C(=O)N([C@@H](C)CO)C[C@@H]1C)c1ccccc1	.	.	.	0	.
c1ccc(-c2c(-c3ccccc3)n(Cc3ccco3)c3ncnc(NCCCn4ccnc4)c23)cc1	-5	9	0	2	2
Cc1ccc(/C=N/NC(=O)c2nnn(-c3nonc3N)c2CSc2ccccc2)o1	-1	1	3	0	40*
CN1c2ccsc2/C(=N/NC(=O)c2c(F)cccc2F)CS1(=O)=O	-5	0	-3	0	34*
CCOC(=O)N1CCC(N2C(=O)c3ccccc3C2Nc2ccc3c(C)cc(=O)oc3c2)CC1 (stereo not given)	-1	+	-3	23	20
CCCCCCCCCCCCCCCC[n+]1ccc(/C=N/O)cc1	-2	-3	10	.	-5
O=C(Nc1ccccc1)N1CCCCN2[C@H](CO)[C@H](c3ccc(C#Cc4ccccn4)cc3)[C@H]2C1	.	.	.	1	.
CN(C)CCCN1C(=O)C(=O)/C(=C(/O)c2ccncc2)C1c1cccnc1 (stereo not given)	-3	-1	0	.	10
COc1ccc2[nH]c(C(=O)Nc3ccc(F)cc3Br)cc2c1	-2	6	0	0	32*
SMILES	FadD28 binding	Mtb FBA inh	SARS 3CLpro inh	Mtb BioA inh	GDH-TPI counter
O=C(c1ccccc1F)N1CC[C@@H]2[C@@H](CO)Nc3ccc(C#Cc4ccc(F)cc4)cc3[C@@H]21	.	.	.	-1	.
CO[C@@H]1CN(C)C(=O)c2ccc(NC(C)=O)cc2OC[C@H](C)N(CC2CC2)C[C@H]1C	.	.	.	-1	.
COC(=O)c1ccc(-c2ccc(/C=N/NC(=O)Cc3nnc(N)s3)o2)cc1	-4	28*	-1	.	37*
CO[C@@H]1CN(C)C(=O)c2cc(NC(=O)Nc3ccc(Cl)c(Cl)c3)ccc2OC[C@H](C)NC[C@@H]1C	.	.	.	0	.
COCCOC(=O)/C(=C/c1ccc(OC(=O)c2ccccc2)cc1)C(C)=O	1	31*	4	-3	10
CCCCOCCCn1c(N)c(C(=O)OCCOC)c2nc3ccccc3nc21	-1	134*	-4	0	15
CCCSc1nc2sc3c(c2c(=O)[nH]1)CCN(Cc1ccccc1)C3	-8	86*	7	4	8
COc1cc(/C=C(\C#N)C(=O)Nc2cccc(C(=O)O)c2)ccc1OCc1ccc(F)cc1	-16	0	8	-7	36*
C=CCN1C=CC(=O)[C@@H](OC(=O)Nc2ccc(Br)cc2)[C@H]1c1ccccc1Br	-1	4	.	19	33*
CS(=O)(=O)c1ccc2c(c1)sc1nc(=O)c(/C=C3/C=CC(=O)C(O)=C3)c(N)n12	8	6	-1	.	17
COc1ccc(C(=O)NCC(=O)N/N=C/C(C)=C/c2ccco2)cc1OC	-1	-2	-1	-1	41*
O=C1ON=C(c2ccccc2)/C1=C/c1ccc(-c2ccccc2[N+](=O)[O-])o1	2	-1	15*	-3	17
COc1ccccc1-c1c(C)oc2c(CN3CCCC(C)C3)c(O)ccc2c1=O (stereo not given)	.	+	1	-1	21
COc1ccc(-c2cc(=O)c3c(OC)c(OC)c(OC)cc3o2)cc1	-3	-1	0	3	32*
CCC(=O)N1C[C@@H]2[C@H](c3ccccc31)[C@@H](CO)N2C(=O)Nc1ccccc1	.	.	.	-1	.
O=C1NC(=S)S/C1=C\c1ccc(SCc2ccccc2)o1	18*	-9	1	1	17
O=C(CN1CCCC1)N/N=C/c1ccc(-c2cccc(Cl)c2)o1	-10	0	0	0	32*
O=C(COc1ccccc1)N1c2ccccc2Sc2ccccc21	0	1	0	-1	9
O=C(O)c1cccc2c1NC(C(=O)O)C1CC(Sc3ccccc3[N+](=O)[O-])C(Cl)C21 (stereo not given)	55*	-14	3	8	12
COc1cc(/C=N/NC(=O)c2ccncc2)cc2c1OCO2	-1	-1	0	-1	17
CC(C)NC(=O)N1[C@H](CO)[C@@H]2c3ccccc3N(C(=O)C3CCC3)C[C@@H]21	.	.	.	20	.
Cc1ccc(-c2ccc3c(c2)O[C@H](CN(C)C(=O)Nc2ccc(F)cc2)[C@H](C)CN([C@@H](C)CO)S3(=O)=O)cc1	.	.	.	0	.
CC(=O)Nc1ccc(/C=N/NC(=O)c2cc3cc(C)ccc3nc2C)cc1	0	0	4	-6	38*
COc1ccccc1-c1nc(C#N)c(NCCCn2ccnc2)o1	-1	+	3	.	6
